These results are taken from article PMC7819943, “Rice protein-binding microarrays: a tool to detect cis-acting elements near promoter regions in rice”.

In all, about 68,000 sequences were measured (“fluorescence intensity (a.u.)”: median about 9,100, highest 2% from about 16,000 on). The full list was thinned out, with the highest values kept by preference.

OsWRKY34, sequence (Q0JBA9 entry or part of it): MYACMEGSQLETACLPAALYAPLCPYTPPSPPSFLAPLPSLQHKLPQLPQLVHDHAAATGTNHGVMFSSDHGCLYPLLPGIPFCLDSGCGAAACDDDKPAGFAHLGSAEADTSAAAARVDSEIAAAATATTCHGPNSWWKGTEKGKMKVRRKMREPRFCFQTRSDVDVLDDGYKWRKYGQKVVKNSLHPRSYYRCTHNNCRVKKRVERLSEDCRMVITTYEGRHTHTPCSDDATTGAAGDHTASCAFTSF

The target in this assay is OsWRKY34 (Oryza sativa, UniProt Q0JBA9 1-250). The assay is described as follows: protein-binding microarray (RPBM); PBS, 2% BSA, 51.3 ng/ul salmon testes DNA, 50 uM zinc acetate, 200 nM TF, 25 C, 1 h; high values mean tight binding. The settings on record: protein: recombinant; tags: N-terminal polyhistidine and DsRed monomer fusion (pET32a); label: CyDye5-dUTP incorporated in the synthesized complementary strand; 3' TTTTT single-stranded linker to array surface; dsDNA, one strand shown. The method, boiled down:
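Per-feature fluorescence intensity (arbitrary units), read on an Axon 4000B scanner, is the binding signal. Transcription factors carrying an N-terminal polyhistidine tag and DsRed fusion were expressed in E. coli BL21-CodonPlus and purified on Ni–NTA. A custom Agilent array, made double-stranded by primer extension with Cy5-dUTP and blocked with 2% BSA, was incubated with 200 nM protein in PBS, 2% BSA, salmon testes DNA and 50 µM zinc acetate at 25 °C for 1 h and then washed.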
“TGTCCACACTTCCCAACTCATTAAATAGTTTGTTTTTTGACGGAGTCACCTAGTGCAG”: the binding signal was 8320 fluorescence intensity (a.u.).

Take “GTAGGAGGGTGGTTGGTTGTAGAATGGGAAGAAATTTGAACGGAGTCACCTAGTGCAG”: the binding signal is 11100 fluorescence intensity (a.u.).

Consider “AATGTATGACGCCGTTGACTTTTTAACAAATATTTGACATCGGAGTCACCTAGTGCAG”, for which the binding signal was 20300 fluorescence intensity (a.u.).

As to “CGCAGAATCACAGTTTTTCTTCATCTCCGGCAAGGGTAATCGGAGTCACCTAGTGCAG”, the binding signal was 8960 fluorescence intensity (a.u.).

For “TCGTTGACTTTTTTCTTAGTCAAATTTCTTTAAGTTTGACCGGAGTCACCTAGTGCAG”, the binding signal was 42400 fluorescence intensity (a.u.).

With “GCTCGGTGTGGCGATCTCACAGCCGCATATCGCATTTCACCGGAGTCACCTAGTGCAG”, the binding signal is 8680 fluorescence intensity (a.u.).

Take “CGGTTTTGACGGACGTGGTGCCCACGTGGCTAGTTTGACTCGGAGTCACCTAGTGCAG”: the binding signal was 8980 fluorescence intensity (a.u.).

Take “TTCACGTGTGTTTTGTGTAGTTTTCTACCAGTTTGTTGAACGGAGTCACCTAGTGCAG”: the binding signal was 8470 fluorescence intensity (a.u.).

Take “GGTGGGTAGTTTTCTGCGTTTTCTTTTGTATTTTTGGTTGCGGAGTCACCTAGTGCAG”: the binding signal is 11500 fluorescence intensity (a.u.).

For the sequence “TAGTCTTTGTCGTTTCCATGTATAACTCTATTTATCTTTCCGGAGTCACCTAGTGCAG”, the binding signal was 12400 fluorescence intensity (a.u.).

Turning to “TCATTGACTTTTCGATCAACGTTTGACCATTTGTTTTATTCGGAGTCACCTAGTGCAG”, the binding signal is 16700 fluorescence intensity (a.u.).

Regarding “ACCTACTTTTCGTCCCTTAATTCTGTGGCTATGTTCAAATCGGAGTCACCTAGTGCAG”, the binding signal was 12700 fluorescence intensity (a.u.).

Turning to “CTGGTAGGATTGCTGCTTGCTTTGCCTTCACGTCATTATCCGGAGTCACCTAGTGCAG”, the binding signal is 11200 fluorescence intensity (a.u.).

As for “TGGCTGAGCTTCTTTGCGTGTTCTTGTTTGGGTTTTGGGGCGGAGTCACCTAGTGCAG”, the binding signal is 18700 fluorescence intensity (a.u.).

Regarding “ATACCCGATCTCATTATTATGAACCAGTTATGTAATAACACGGAGTCACCTAGTGCAG”, the binding signal was 8020 fluorescence intensity (a.u.).

For the sequence “TTCATTTTCAATTCCCGTCCTCATTCTTCTTATGATATTTCGGAGTCACCTAGTGCAG”, the binding signal is 8930 fluorescence intensity (a.u.).

As to “CTCCCTTGCCGTCCCAGTTTCCCTGTATTCTGCATGCCGTCGGAGTCACCTAGTGCAG”, the binding signal is 9850 fluorescence intensity (a.u.).

As to “CCGCCGCTACTCTCCATCATTTCAGTTTTCTCTCGAGTCACGGAGTCACCTAGTGCAG”, the binding signal was 10200 fluorescence intensity (a.u.).

In the case of “AAACTTGAAGAAATTTGACTTTAGCTAAAGTCAAAACATCCGGAGTCACCTAGTGCAG”, the binding signal was 10600 fluorescence intensity (a.u.).

“TCCAATCTGTGCTGCCTTTATATTAGTTCCACCAAGAAGACGGAGTCACCTAGTGCAG”: the binding signal is 9380 fluorescence intensity (a.u.).

On to “ATTTCGGATTTGTATGTATTGTGTTTTTTTAAAAAAAATTCGGAGTCACCTAGTGCAG”, for which the binding signal is 9880 fluorescence intensity (a.u.).

For “CAAACGTACTCCTACTCTCCAAGCAGCCTATATAAACCACCGGAGTCACCTAGTGCAG”, the binding signal is 8590 fluorescence intensity (a.u.).

“TCTTGTGCAGGGGTTGATTTTTCAGTGTATAGGGGTATGACGGAGTCACCTAGTGCAG”: the binding signal was 16800 fluorescence intensity (a.u.).

Turning to “CCTTCGACCCGTCCCCTCACAAACGGCCGTTTCCCTCCCGCGGAGTCACCTAGTGCAG”, the binding signal is 9230 fluorescence intensity (a.u.).

Regarding “TAGCTCACATCGTTTTACGTATCTTCCCAATCTCCTGATCCGGAGTCACCTAGTGCAG”, the binding signal is 8950 fluorescence intensity (a.u.).

For “TCTTCTCACTCTAATCAAATCTCTCTCTCTCTCTCTCTCTCGGAGTCACCTAGTGCAG”, the binding signal was 8280 fluorescence intensity (a.u.).

In the case of “ATAGATGACGCCGTTGATTTTTTCTCATATGTTTGACCATCGGAGTCACCTAGTGCAG”, the binding signal is 11600 fluorescence intensity (a.u.).

With “ACAATCCATTTTATTCCAACAGATATATACACGGGGACAACGGAGTCACCTAGTGCAG”, the binding signal is 8410 fluorescence intensity (a.u.).

For the sequence “ATTTTAATATTTGACGCCGTTGACTTTTTGTATGTTTGACCGGAGTCACCTAGTGCAG”, the binding signal is 42500 fluorescence intensity (a.u.).

“TGATCGCTCGCCGCCGCGGCCGCTCTCCCGCCGGCGCCGCCGGAGTCACCTAGTGCAG”: the binding signal is 9560 fluorescence intensity (a.u.).

“TTTGGGGATTTCTTTCTTATTTTTCTTTCCCTTTTTTTCCCGGAGTCACCTAGTGCAG”: the binding signal is 10900 fluorescence intensity (a.u.).

As to “GGGATTTCATATATCTGGTTTTGCGGTTGGGGACGATTTTCGGAGTCACCTAGTGCAG”, the binding signal is 12300 fluorescence intensity (a.u.).

In the case of “CCGCCGCCGCTCGCCGCCGCATTGCGTTACTCGAGCTCGCCGGAGTCACCTAGTGCAG”, the binding signal was 8710 fluorescence intensity (a.u.).

Regarding “AGATTGCTTTTCTTACAAGGACGACGCTAACAATAACATCCGGAGTCACCTAGTGCAG”, the binding signal is 9110 fluorescence intensity (a.u.).

For the sequence “TCCTTTCCTACATGTCGCCTTTGCCGTCGCCTCAACCACACGGAGTCACCTAGTGCAG”, the binding signal is 14200 fluorescence intensity (a.u.).

For “GACACACGATTTCTTAAGGCTCATACTTTATGCTTGTCTACGGAGTCACCTAGTGCAG”, the binding signal is 11300 fluorescence intensity (a.u.).

“ATTATAAGTTGTTTCTTCTTAGGTTGTGTTTAGTTCCTTGCGGAGTCACCTAGTGCAG”: the binding signal is 9250 fluorescence intensity (a.u.).

As for “GCTGCGGCCGTCAACGTGGTCGTCGTCTCCGCGGCCGCCGCGGAGTCACCTAGTGCAG”, the binding signal is 46900 fluorescence intensity (a.u.).

Turning to “GCCAAGACGCCCAAAGCACACACTCTCTCTCGCTGTCTTTCGGAGTCACCTAGTGCAG”, the binding signal is 8490 fluorescence intensity (a.u.).

With “AAACGGTGCGTTTTTTGCAAAAAAATTCTATAGGAAAGTTCGGAGTCACCTAGTGCAG”, the binding signal was 63900 fluorescence intensity (a.u.).

In the case of “ATCTCAATGAGTTGGTCGTTTGCTGCTTCTCTATAGTGAACGGAGTCACCTAGTGCAG”, the binding signal was 9140 fluorescence intensity (a.u.).

As to “GTTGACTTTTTTTTAAACATGTTTGACCATTCATCTTATTCGGAGTCACCTAGTGCAG”, the binding signal is 11100 fluorescence intensity (a.u.).
